# Values without a mark were called inactive. Records with an inconclusive call do not appear. Entries that show only a call come without a potency. The source made the active and inactive calls. Unless noted, calls follow the shape of the full dose curve.
# Experiments:
# [1] = Nuclear factor erythroid 2-related factor 2/antioxidant responsive element (Nrf2/ARE) small molecule agonists: qHTS cell viability counter screen in human keratinocytes (AID 1919968; active = well fitted curve in the direction sought with a large enough effect in the repeat runs; an effect the other way counts as inactive or inconclusive; also: nearly all actives have a fitted effect of over 55% in size)
# How it was run: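 Parallel cytotoxicity read: KeratinoSens HaCaT cells, compound treatment 23 h, viability by CellTiter-Fluor fluorescence 1 h post-reagent.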
# [2] = Nuclear factor erythroid 2-related factor 2/antioxidant responsive element (Nrf2/ARE) small molecule agonists: luciferase reporter gene qHTS assay in human keratinocytes (AID 1919969); also: nearly all actives have a fitted effect of over 35% in size; also: potency is read from the fitted curve at half-maximal effect
# [3] = target: Gonadotropin-releasing hormone receptor (Homo sapiens) (UniProt P30968); test: Human gonadotropin-releasing hormone receptor (GnRHR) small molecule agonists, calcium flux assay in GnRHR-HEK293 cells (AID 1920063); also: nearly all actives have a fitted effect of over 35% in size
# How it was run: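 Calcium flux, agonist mode, human GnRHR stably integrated in HEK293; dye 1 h at 37 C before compound; Ex/Em=480/540 kinetic read, 3 min; 15 concentrations, triplicate.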
# [4] = target: KiSS-1 receptor (Homo sapiens) (UniProt Q969F8); test: Human kisspeptin (KISS1R) small molecule agonists, calcium flux assay in KISS1R-HEK293 cells (AID 1920064; active = well fitted curve in the direction sought with a large enough effect in the repeat runs; an effect the other way counts as inactive or inconclusive)
# How it was run: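 Triplicate 15-concentration series were applied to dye-loaded human KISS1R HEK293 cells, and agonist-evoked calcium fluorescence was captured for 3 min.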
# [5] = G protein-coupled receptor (GPCR) small molecule agonists, calcium flux assay: HEK293 wild type cell line counter screen (AID 1920065)
# How it was run: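 Non-specific calcium responders were flagged by adding DMSO-dissolved compounds to dye-loaded cells and reading 480/540 nm fluorescence each second for 3 min; ATP served as positive control.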
# [6] = p53 small molecule agonists, cell-based qHTS assay with human liver microsomes (AID 1963577);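 also: p53 response element beta-lactamase reporter cells with liver microsomes plus NADPH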
# How it was run: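 p53RE-bla cells; 5 h settle, 37 C/5% CO2; cpd + HLM 0.5 mg/mL + NADPH 0.5 mg/mL (final); 16 h 37 C; LiveBLAzer 2 h RT dark; fluorescence readout.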
# [7] = p53 small molecule agonists, cell-based qHTS assay with rat liver microsomes (AID 1963578)
# How it was run: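 Rat liver microsome activation: microsomes 0.5 mg/mL, NADPH 0.5 mg/mL final; p53RE-bla cells, 16 h 37 C; LiveBLAzer readout, 2 h RT dark.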
# [8] = p53 small molecule agonists, cell-based qHTS assay with human liver microsomes: qHTS cell viability counter screen (AID 1963579); also: nearly all actives have a fitted effect of over 45% in size
# How it was run: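 Luminescent CellTiter-Glo read-out, 30 min at room temperature, gauged cytotoxicity in p53RE-bla cells exposed 16 h at 37 C to DMSO-dissolved compounds with metabolic activation by human liver microsomes and NADPH, each 0.5 mg/mL final.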
# [9] = p53 small molecule agonists, cell-based qHTS assay with rat liver microsomes: qHTS cell viability counter screen (AID 1963580); also: nearly all actives have a fitted effect of over 45% in size
# How it was run: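 Cytotoxicity counter screen: intracellular ATP measured by CellTiter-Glo luminescence in the same wells as the beta-lactamase reporter read, on HCT-116 p53RE-bla cells exposed 16 h at 37 C to compounds with rat liver microsomes and NADPH, each 0.5 mg/mL final.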
# [10] = p53 small molecule agonists, cell-based qHTS assay: qHTS cell viability counter screen (AID 1963581); also: nearly all actives have a fitted effect of over 45% in size
# How it was run: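 Multiplexed with the reporter read, a CellTiter-Glo step (30 min, room temperature) gauges ATP-based viability of HCT-116 p53RE-bla cells after 16 h compound incubation at 37 C.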
# [11] = cAMP Responsive Elements (CRE) small molecule agonists, cell-based qHTS assay (AID 1963590)
# How it was run: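 Quantitative HTS for CRE agonists: HEK 293T CRE-bla cells, overnight plating, 3 h compound incubation at 37 C/5% CO2, then 2 h room-temperature LiveBLAzer B/G FRET substrate loading.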
# [12] = cAMP Responsive Elements (CRE) small molecule antagonists, cell-based qHTS assay (AID 1963591; active = well fitted inhibition curve with a large enough effect in the signal ratio in the repeat runs, not every such curve was filed as active; the % refers to the signal ratio)
# How it was run: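 Fluorescence intensity from cleaved LiveBLAzer B/G substrate (2 h, room temperature) quantified CRE-bla activity in HEK 293T cells exposed 3 h to compound with 0.25 uM final NKH477.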
# [13] = target: Beta-2 adrenergic receptor (Homo sapiens) (UniProt P07550); test: Adrenergic beta2 receptor (ADRB2) small molecule antagonists, cell-based qHTS assay (AID 1963592); also: series mostly up to about 92 µM; nearly all actives have a fitted effect of over 50% in size
# How it was run: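 Assay format: CHO-ADRB2 cells, 18-20hr seeding at 37C/5% CO2, then compound plus 1nM isoproterenol agonist mix for 0.5hr RT. Homogeneous time-resolved fluorescence cAMP detection after 1hr, expressed as 665/615 nm ratio.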
# [14] = target: D(2) dopamine receptor (Homo sapiens) (UniProt P14416); test: Dopamine D2 receptor (DRD2) small molecule agonists, cell-based qHTS assay (AID 1963594); also: nearly all actives have a fitted effect of over 35% in size
# How it was run: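 HEK293 cells stably expressing human DRD2, pre-treated with PDE inhibitor Ro20-1724 (0.1 mM final) and compound 10 min at room temperature, then stimulated with NKH477 (200nM […]) for 30 min. cAMP read by HTRF (665/620 nm).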
# [15] = target: D(2) dopamine receptor (Homo sapiens) (UniProt P14416); test: Dopamine D2 receptor (DRD2) small molecule antagonists, cell-based qHTS assay (AID 1963595; active = well fitted inhibition curve with a large enough effect in the signal ratio in the repeat runs, with a control signal flat; the % refers to the signal ratio)
# How it was run: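 Antagonist mode in DRD2-HEK293 cells: after compound addition with 0.1 mM Ro20-1724, cells received quinpirole (12 nM) and NKH477 (200 nM) for 30 min at room temperature; HTRF cAMP read after 1 h detection.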
# [16] = target: 5-hydroxytryptamine receptor 2A (Homo sapiens) (UniProt P28223); test: 5-hydroxytryptamine receptor 2A (HTR2A) small molecule agonists, cell-based qHTS assay (AID 1963587); also: nearly all actives have a fitted effect of over 30% in size
# How it was run: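 CHO cells stably expressing human HTR2A, plated 18 h, loaded with calcium dye 1 h at 37 C. Agonist mode: compounds added and intracellular calcium fluorescence recorded kinetically for 2 min at 1 sec intervals.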
# [17] = target: Muscarinic acetylcholine receptor M1 (Homo sapiens) (UniProt P11229); test: Cholinergic receptor muscarinic 1 (CHRM1) small molecule antagonists, cell-based qHTS assay (AID 1963588); also: nearly all actives have a fitted effect of over 40% in size
# How it was run: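 Compounds were tested at 15 concentrations in three independent runs. Dye-loaded CHRM1-CHO cells were exposed 5 min at room temperature before stimulation by acetylcholine added at 50nM. Intracellular calcium was read kinetically on FDSS for 3 min.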
# [18] = target: Muscarinic acetylcholine receptor M1 (Homo sapiens) (UniProt P11229); test: Cholinergic receptor muscarinic 1 (CHRM1) small molecule agonists, cell-based qHTS assay (AID 1963589); also: nearly all actives have a fitted effect of over 35% in size
# How it was run: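 qHTS, 15-point titration, 3 independent runs: compounds pin-transferred onto dye-loaded CHRM1-CHO cells (human M1), calcium fluorescence followed every second to detect agonism.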
# D(2) dopamine receptor (Homo sapiens), sequence (P14416 whole entry, looked up): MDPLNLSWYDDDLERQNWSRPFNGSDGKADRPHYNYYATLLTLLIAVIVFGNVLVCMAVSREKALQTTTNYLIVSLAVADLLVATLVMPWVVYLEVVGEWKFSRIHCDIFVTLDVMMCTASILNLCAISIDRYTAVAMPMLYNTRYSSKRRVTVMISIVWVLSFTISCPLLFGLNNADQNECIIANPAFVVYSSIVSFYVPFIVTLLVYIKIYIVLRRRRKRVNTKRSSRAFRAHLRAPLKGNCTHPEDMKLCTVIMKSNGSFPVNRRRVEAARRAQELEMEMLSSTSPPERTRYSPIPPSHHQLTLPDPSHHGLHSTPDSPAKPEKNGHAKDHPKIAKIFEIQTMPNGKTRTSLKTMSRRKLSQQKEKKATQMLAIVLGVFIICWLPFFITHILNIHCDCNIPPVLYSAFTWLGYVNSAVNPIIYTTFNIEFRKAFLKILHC
# KiSS-1 receptor (Homo sapiens), sequence (Q969F8 whole entry, looked up): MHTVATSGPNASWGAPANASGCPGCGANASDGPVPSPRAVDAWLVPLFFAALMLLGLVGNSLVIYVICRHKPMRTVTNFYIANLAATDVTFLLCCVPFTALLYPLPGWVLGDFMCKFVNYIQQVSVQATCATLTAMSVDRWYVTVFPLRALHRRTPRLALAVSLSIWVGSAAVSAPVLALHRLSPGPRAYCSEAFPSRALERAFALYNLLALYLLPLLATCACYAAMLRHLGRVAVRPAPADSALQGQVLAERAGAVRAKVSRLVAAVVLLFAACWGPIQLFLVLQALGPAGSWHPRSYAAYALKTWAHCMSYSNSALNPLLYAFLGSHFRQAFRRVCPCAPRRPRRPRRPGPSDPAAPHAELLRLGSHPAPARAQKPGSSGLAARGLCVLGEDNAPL
# Gonadotropin-releasing hormone receptor (Homo sapiens), sequence (P30968 whole entry, looked up): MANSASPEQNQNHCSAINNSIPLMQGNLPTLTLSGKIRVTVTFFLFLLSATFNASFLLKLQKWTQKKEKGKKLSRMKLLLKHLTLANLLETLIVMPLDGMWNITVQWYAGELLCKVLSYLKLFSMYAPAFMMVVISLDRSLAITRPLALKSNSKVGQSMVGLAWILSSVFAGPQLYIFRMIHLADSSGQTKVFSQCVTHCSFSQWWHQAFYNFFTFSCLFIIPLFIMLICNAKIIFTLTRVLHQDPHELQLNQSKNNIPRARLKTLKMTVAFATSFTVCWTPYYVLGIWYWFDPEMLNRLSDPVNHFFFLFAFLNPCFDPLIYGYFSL
# Beta-2 adrenergic receptor (Homo sapiens), sequence (P07550 whole entry, looked up): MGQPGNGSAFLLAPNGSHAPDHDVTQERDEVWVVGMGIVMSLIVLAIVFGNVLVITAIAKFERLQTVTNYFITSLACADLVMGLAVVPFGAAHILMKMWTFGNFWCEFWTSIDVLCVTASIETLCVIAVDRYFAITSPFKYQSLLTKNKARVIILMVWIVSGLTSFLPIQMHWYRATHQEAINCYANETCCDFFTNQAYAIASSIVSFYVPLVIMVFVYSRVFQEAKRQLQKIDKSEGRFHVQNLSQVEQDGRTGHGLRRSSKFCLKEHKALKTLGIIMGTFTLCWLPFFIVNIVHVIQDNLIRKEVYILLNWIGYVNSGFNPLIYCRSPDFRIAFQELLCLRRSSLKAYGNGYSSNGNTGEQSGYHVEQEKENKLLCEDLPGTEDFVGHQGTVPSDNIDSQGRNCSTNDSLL
# Muscarinic acetylcholine receptor M1 (Homo sapiens), sequence (P11229 whole entry, looked up): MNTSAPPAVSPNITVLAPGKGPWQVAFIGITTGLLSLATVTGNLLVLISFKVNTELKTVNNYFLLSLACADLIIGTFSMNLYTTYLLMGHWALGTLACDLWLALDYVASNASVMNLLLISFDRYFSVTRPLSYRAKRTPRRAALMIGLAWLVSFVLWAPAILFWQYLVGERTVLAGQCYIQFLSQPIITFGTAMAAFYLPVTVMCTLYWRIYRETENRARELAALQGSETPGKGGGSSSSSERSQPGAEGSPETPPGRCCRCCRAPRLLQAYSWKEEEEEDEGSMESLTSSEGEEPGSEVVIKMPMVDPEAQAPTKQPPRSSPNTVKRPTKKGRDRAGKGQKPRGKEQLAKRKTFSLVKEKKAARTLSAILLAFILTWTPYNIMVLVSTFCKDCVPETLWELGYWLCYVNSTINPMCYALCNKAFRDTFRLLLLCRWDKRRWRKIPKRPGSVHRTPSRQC
# 5-hydroxytryptamine receptor 2A (Homo sapiens), sequence (P28223 whole entry, looked up): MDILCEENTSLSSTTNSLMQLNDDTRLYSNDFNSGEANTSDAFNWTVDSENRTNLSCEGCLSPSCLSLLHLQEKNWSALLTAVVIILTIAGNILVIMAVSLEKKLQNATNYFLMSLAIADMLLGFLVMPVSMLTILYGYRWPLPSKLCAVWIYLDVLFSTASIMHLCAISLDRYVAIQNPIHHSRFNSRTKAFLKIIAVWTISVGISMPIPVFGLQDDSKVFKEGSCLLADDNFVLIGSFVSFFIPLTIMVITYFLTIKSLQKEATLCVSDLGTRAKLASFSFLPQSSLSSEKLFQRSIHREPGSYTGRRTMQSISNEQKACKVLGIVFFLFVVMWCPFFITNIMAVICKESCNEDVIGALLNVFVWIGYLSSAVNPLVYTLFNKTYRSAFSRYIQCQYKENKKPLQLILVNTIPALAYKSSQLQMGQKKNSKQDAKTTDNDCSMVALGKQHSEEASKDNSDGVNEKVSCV
SMILES,Potency [1],Potency [2],Potency [3],outcome [4],outcome [5],Potency [6],Potency [7],Potency [8],Potency [9],Potency [10],Potency [11],Potency [12],Potency [13],Potency [14],Potency [15],Potency [16],Potency [17],Potency [18]
Cc1cc(C(C)(C)C)c(O)c(C)c1CC1=NCCN1,inactive,inactive,inactive,inactive,inactive,inactive,inactive,inactive,inactive,inactive,inactive,inactive,inactive,inactive,inactive,–,–,–
O=C(OCC(COC(=O)c1ccccc1)(COC(=O)c1ccccc1)COC(=O)c1ccccc1)c1ccccc1,inactive,inactive,inactive,inactive,inactive,inactive,inactive,inactive,inactive,inactive,–,inactive,inactive,inactive,inactive,inactive,inactive,inactive
Cc1c(C)c([N+](=O)[O-])c(C(C)(C)C)c([N+](=O)[O-])c1C,inactive,inactive,inactive,inactive,inactive,inactive,inactive,inactive,inactive,inactive,inactive,inactive,inactive,inactive,–,–,inactive,–
CC(C)C[C@H](NC(=O)OCC1c2ccccc2-c2ccccc21)C(=O)O,inactive,611 nM (active),inactive,inactive,inactive,inactive,inactive,inactive,inactive,inactive,–,–,inactive,inactive,inactive,inactive,inactive,inactive

# Reference: PubChem BioAssay (Tox21)
